Structures can show the parent of a compound that is named as a salt.

The test system of the first assay is FB. In words: Euclidean distance of Cell Painting phenotypic profile (signed KS, 77 features) to DMSO centroid (dimensionless distance); 5 or 10 uM (library dependent); higher = stronger phenotypic change vs DMSO (phenoactivity). As to conditions: 48 h. In outline:
(§1)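 Phenoactivity is computed as Euclidean distance to the median vehicle profile. The profiles, drawn from 77 Harmony features scored as signed Kolmogorov-Smirnov statistics versus same-plate vehicle wells, were corrected for plate position, correlation-weighted and replicate-averaged at the top dose. Stained cells were imaged confocally at 20X (9 fields/well) after 48 h with library compounds at 10 or 5 uM, 0.1% DMSO final, in five cancer lines and a healthy fibroblast line.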
The compound `C#C[C@]1(O)CC[C@H]2[C@@H]3CCc4cc(O)ccc4[C@H]3CC[C@@]21C` [Ethinyl Estradiol] returned an Euclidean distance of 1.09. `C=CC(=O)Nc1cc(Nc2nccc(-c3cn(C4CC4)c4ccccc34)n2)c(OC)cc1N(C)CCN(C)C`: the Euclidean distance is 2.32. In turn, `COC(=O)Nc1nc2cc(C(=O)c3cccs3)ccc2[nH]1` [Nocodazole] registered an Euclidean distance of 2.56.

`O=C(O)CCc1nc(-c2ccccc2)c(-c2ccccc2)o1` [Oxaprozin] gave an Euclidean distance of 0.987. On the same count and under the same terms, as for `CC(C)N(CC[C@H](c1ccccc1)c1cc(CO)ccc1O)C(C)C`, the figure is 0.842.

The next assay relates to HEPG2. The description is as above. Particulars: 48 h. In outline: as §1
The compound `O=c1cc(-c2ccccc2)oc2cc(O)c(O)c(O)c12` [Baicalein] showed an Euclidean distance of 0.918. The compound `CC[C@H](Nc1ncnc2[nH]cnc12)c1nc2cccc(F)c2c(=O)n1-c1ccccc1` [CAL-101 (Idelalisib. GS-1101)] came in with an Euclidean distance of 0.747. Same read-out and setting: with `C[C@]12CC[C@H](O)CC1=CC[C@@H]1[C@@H]2CC[C@]2(C)C(n3cnc4ccccc43)=CC[C@@H]12` [Galeterone] the figure was 2.1; with `CC(=O)Nc1nc(C)c(-c2ccc(Cl)c(S(=O)(=O)NCCO)c2)s1`, 0.945; with `OCc1ccccc1` [Benzyl alcohol], 1.52. Still for that read-out and setting: with `C[C@]12CCC(=O)C=C1C=C[C@@H]1[C@@H]2CC[C@@]2(C)[C@H]1CC[C@@]21CCC(=O)O1` [Canrenone] the figure was 1.24. Still for that read-out and setting: as for `CN1C2CCCC1CC(NC(=O)c1nn(C)c3ccccc13)C2` (centres undefined) [Granisetron HCl], the figure is 1.27; as for `O=C(/C=C/c1ccc(O)c(O)c1)OCCc1ccccc1` [Caffeic Acid Phenethyl Ester], 1.71; as for `C[C@H](N[C@@H](CCc1ccccc1)C(=O)O)C(=O)N1CCC[C@H]1C(=O)O` [Enalaprilat Dihydrate], 0.793.

In the case of `O=c1c(-n2ccnn2)c[nH]n1-c1cc(N2CCOCC2)ncn1` [Molidustat (BAY 85-3934)], the Euclidean distance is 0.627. For `COCC(=O)Nc1cc(Sc2ccccc2)ccc1N=C(NC(=O)OC)NC(=O)OC` [Febantel], the Euclidean distance came out at 1.09. `OCc1cc([C@@H](O)CNCCCCCCOCCOCc2c(Cl)cccc2Cl)ccc1O` [Vilanterol Trifenate] came in with an Euclidean distance of 0.721. In turn, `Nc1c(CC(=O)O)cccc1C(=O)c1ccc(Br)cc1` [Bromfenac Sodium] came in with an Euclidean distance of 0.3. On the same count and under the same terms, with `COc1c(C)c2c(c(O)c1C/C=C(\C)CCC(=O)OCCN1CCOCC1)C(=O)OC2` [Mycophenolate Mofetil] the figure was 2.76. The same measure, in the same setting: with `CO/N=C(\C(=O)N[C@@H]1C(=O)N2C(C(=O)O)=C(CSc3nc(C)c(CC(=O)O)s3)CS[C@H]12)c1csc(N)n1` [Cefodizime Sodium] the figure was 0.792. Still for that read-out and setting: as for `CC(C)=CCOc1ccc(/C=C/C(=O)c2ccc(OCC=C(C)C)cc2OCC(=O)O)cc1` [Sofalcone], the figure is 0.922; as for `CC(C)(F)C[C@H](N[C@@H](c1ccc(-c2ccc(S(C)(=O)=O)cc2)cc1)C(F)(F)F)C(=O)NC1(C#N)CC1` [Odanacatib (MK-0822)], 1.37. `CONC(=O)Nc1ccc(-c2sc3c(c2CN(C)C)c(=O)n(-c2ccc(OC)nn2)c(=O)n3Cc2c(F)cccc2F)cc1` [Relugolix]: the Euclidean distance worked out at 0.841.

In turn, `Cc1ccc(NC(=O)c2ccc(CN3CCN(C)CC3)cc2)cc1Nc1nccc(-c2cccnc2)n1` [Imatinib Mesylate (STI571)] registered an Euclidean distance of 1.61. Consider `C#Cc1cccc(Nc2ncnc3cc(OCCOC)c(OCCO)cc23)c1`, for which the Euclidean distance is 1.07. On the same count and under the same terms, with `CC(C)(O)c1cc(Nc2cc(Oc3cn(C4CC4)nc3C3CCOCC3)ccn2)ccn1` the figure was 1.09; with `Cc1cc(Nc2nc(N[C@@H](C)c3ccc(F)cc3)c(C#N)cc2F)n[nH]1`, 2.18; with `Nc1nc(F)nc2c1ncn2[C@@H]1O[C@H](CO)[C@@H](O)[C@@H]1O` [Fludarabine], 1.21.

In turn, `Nc1nc2c(ncn2COC(CO)CO)c(=O)[nH]1` [Ganciclovir] yielded an Euclidean distance of 0.883.

On to `Cc1cc(NS(=O)(=O)c2ccc(N)cc2)nc(C)n1` [sulfaisodimidine], for which the Euclidean distance turned out to be 0.529.

The compound `O=C(c1ccc(C(=O)N2CCC(N3CCCC3)CC2)c(Nc2ccccc2)c1)N1CCC(N2CCCC2)CC1` had an Euclidean distance of 0.536. On the same count and under the same terms, as for `O=C(N/N=C/c1ccc([N+](=O)[O-])o1)c1ccc(O)cc1` [Nifuroxazide], the figure is 2.82. Regarding `CCCCCCCCOc1ccccc1C(=O)Nc1ccc(C(=O)OCC[N+](C)(CC)CC)cc1` [Otilonium Bromide], the Euclidean distance turned out to be 1.11.

In turn, `c1ccc(-c2ccc(C(c3ccccc3)n3ccnc3)cc2)cc1` (centres undefined) [Bifonazole] displayed an Euclidean distance of 0.639. Still for that read-out and setting: with `O=C(O)CCCc1cc2cc(Cl)ccc2n1S(=O)(=O)c1ccc2ncsc2c1` [Lanifibranor(IVA-337)] the figure was 0.544; with `CCC[C@H](N[C@H]1CCc2cc(F)cc(F)c2C1)C(=O)Nc1cn(C(C)(C)CNCC(C)(C)C)cn1`, 1.07; with `CNS(=O)(=O)CCc1ccc2[nH]cc(C3CCN(C)CC3)c2c1` [Naratriptan], 0.943.

`Cc1nc(Nc2ccc(F)cc2)nc(N2CCc3ccccc3C2C)c1C` (centres undefined) [Revaprazan Hydrochloride]: the Euclidean distance was 1.21.

For the compound `NCc1ccc(S(N)(=O)=O)cc1` [Mafenide hydrochloride], the Euclidean distance stood at 0.629. Still for that read-out and setting: with `C#C[C@]1(O)CC[C@H]2[C@@H]3CCc4cc(O)ccc4[C@H]3CC[C@@]21C` [Ethinyl Estradiol] the figure was 0.768; with `C=CC(=O)Nc1cc(Nc2nccc(-c3cn(C4CC4)c4ccccc34)n2)c(OC)cc1N(C)CCN(C)C`, 2.67. Still for that read-out and setting: as for `COC(=O)Nc1nc2cc(C(=O)c3cccs3)ccc2[nH]1` [Nocodazole], the figure is 2.58; as for `O=C(O)CCc1nc(-c2ccccc2)c(-c2ccccc2)o1` [Oxaprozin], 1.16; as for `CC(C)N(CC[C@H](c1ccccc1)c1cc(CO)ccc1O)C(C)C`, 1.02.

Values taken from the supplement of paper PMC10127200.
